# Reference: PubChem BioAssay (NCI)
# About 79,000 compounds went through this panel and 15% of them were active in at least one assay; those are over-represented in the sample as a whole. Unmarked numbers belong to inactive results. Active and inactive are the calls of the source. No stated cut-off is given here; in the data, active means growth inhibition above about 70%; inactive means the rest.
# Legend:
# [1] = NCI Yeast Anticancer Drug Screen. Data for the rad52 strain (AID 147);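 further: 0% = growth of vehicle-treated control cultures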; details: S. cerevisiae rad52 mutant growth inhibition, stronger effect = higher value
# Summary of the method: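 Measured: yeast growth inhibition. System: strain with a defined DNA damage repair alteration. Reference: vehicle-treated control cultures.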
# [2] = NCI Yeast Anticancer Drug Screen. Data for the wt1 strain (AID 149);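 further: 0% = growth of vehicle-treated wt1 cultures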; details: S. cerevisiae wt1 strain (SPY 50644) growth inhibition, stronger effect = higher value
# Summary of the method: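 Readout: yeast growth inhibition, normalised to vehicle controls, in the wt1 strain exposed to test compounds.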
# [3] = NCI Yeast Anticancer Drug Screen. Data for the rad50EPP+ strain (AID 151);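 further: 0% = growth of vehicle-treated control cultures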; details: S. cerevisiae rad50 mutant strain, stronger effect = higher value
# Summary of the method: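 One strain with a rad50 alteration (rad50EPP+) was compound-treated, its growth then compared to that of vehicle controls.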
# [4] = NCI Yeast Anticancer Drug Screen. Data for the rad50 strain (AID 155);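 further: 0% = growth of vehicle-only cultures of the same strain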; details: S. cerevisiae rad50 strain growth inhibition, stronger effect = higher value
# Summary of the method: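 Compounds were tested on a yeast strain with an engineered DNA damage repair alteration; the reported value is growth inhibition normalised to vehicle treatment.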
# [5] = NCI Yeast Anticancer Drug Screen. Data for the mec2-1 strain (AID 157); details: S. cerevisiae mec2-1 strain, stronger effect = higher value
# Summary of the method: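 Test agents were screened against the mec2-1 yeast strain, with defined DNA repair or cell cycle alteration. Growth was scored as inhibition against vehicle-only controls.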
# [6] = NCI Yeast Anticancer Drug Screen. Data for the rad14 strain (AID 159);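 further: 0% = growth of vehicle-treated control cultures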; details: S. cerevisiae rad14 strain growth inhibition, stronger effect = higher value
# Summary of the method: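 Compound-treated yeast with a defined DNA-repair lesion; growth inhibition normalised to vehicle-treated cultures.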
# [7] = NCI Yeast Anticancer Drug Screen. Data for the sgs1 mgt1 strain (AID 161);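 further: 0% = growth of cultures given vehicle only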; details: S. cerevisiae sgs1 mgt1 strain, stronger effect = higher value
# Summary of the method: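 Inhibition of yeast growth, normalised to vehicle-treated controls, is reported for a strain bearing genetic alterations in DNA damage repair.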
# [8] = NCI Yeast Anticancer Drug Screen. Data for the CLN2oe strain (AID 163);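 further: 0% = growth of vehicle-only control cultures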; details: S. cerevisiae CLN2oe strain, stronger effect = higher value
# Summary of the method: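 Here, growth inhibition in a cell-cycle-altered yeast strain after compound exposure was quantified against vehicle control growth.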
# [9] = NCI Yeast Anticancer Drug Screen. Data for the cln2 rad14 strain (AID 165);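 further: 0% = growth equal to vehicle treated cultures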; details: S. cerevisiae cln2 rad14 strain, stronger effect = higher value
# Summary of the method: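 Growth of compound-exposed yeast (cln2 rad14 genotype) measured and expressed as inhibition relative to vehicle.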
# [10] = NCI Yeast Anticancer Drug Screen. Data for the bub3 strain (AID 167); details: S. cerevisiae bub3 mutant strain, stronger effect = higher value
# Summary of the method: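 Growth of a checkpoint-deficient yeast mutant is measured after compound exposure. Values represent inhibition relative to vehicle.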
# [11] = NCI Yeast Anticancer Drug Screen. Data for the wt2 strain (AID 169);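 further: 0% = growth of vehicle-treated yeast cultures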; details: S. cerevisiae wt2 strain growth inhibition, stronger effect = higher value
# Summary of the method: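 Genetically defined yeast strains from a DNA-repair/cell-cycle panel were used. Compound-exposed yeast growth was measured, and the inhibition was calculated relative to vehicle treatment.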
# [12] = NCI Yeast Anticancer Drug Screen. Data for the mlh1 strain (AID 171);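 further: 0% = growth of vehicle-treated control cultures of the same strain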; details: S. cerevisiae mlh1 strain growth inhibition, stronger effect = higher value
# Summary of the method: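 Here the genetically defined yeast mutant is grown with each compound, and the extent to which its growth falls below that of vehicle-exposed cells is reported.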
# [13] = NCI Yeast Anticancer Drug Screen. Data for the sgs1 strain (AID 173);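 further: 0% = growth of vehicle-only control cultures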; details: S. cerevisiae sgs1 mutant, stronger effect = higher value
# Summary of the method: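 Relative growth inhibition, referenced to vehicle, was determined in a yeast strain with a defined alteration affecting DNA damage repair or cell cycle control after compound exposure.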
# [14] = NCI Yeast Anticancer Drug Screen. Data for the mlh1 rad18 strain (AID 175); details: S. cerevisiae mlh1 rad18 strain growth inhibition, stronger effect = higher value
# Summary of the method: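 In this whole-cell yeast screen, a strain with altered DNA damage repair is challenged with compound, and its growth is measured against matched vehicle-treated controls.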
# [15] = NCI Yeast Anticancer Drug Screen. Data for the rad18 strain (AID 177); details: S. cerevisiae rad18 mutant growth inhibition, stronger effect = higher value
# Summary of the method: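 Screen uses a yeast strain with a defined lesion in DNA damage repair; compound effect is read as loss of growth compared to untreated vehicle cultures.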
# [16] = at 5.0 µM (retest, dose inferred, filed as 0.5)
# [17] = at 50.0 µM (retest, dose inferred, filed as 5.0)
compound,measurement,setting,value
Cc1ccc(N=Nc2ccc(O)c(C)c2)cc1,growth inhibition,[1]; at 1.2 µM,6%
same,growth inhibition,[1]; at 3.7 µM,10%
same,growth inhibition,[1]; at 11.0 µM,88% (active)
same,growth inhibition,[1]; at 33.0 µM,98% (active)
same,growth inhibition,[1]; at 100.0 µM,87% (active)
same,growth inhibition,[2]; at 1.2 µM,5%
same,growth inhibition,[2]; at 3.7 µM,-2%
same,growth inhibition,[2]; at 11.0 µM,92% (active)
same,growth inhibition,[2]; at 33.0 µM,98% (active)
same,growth inhibition,[2]; at 100.0 µM,85% (active)
same,growth inhibition,[3]; at 1.2 µM,20%
same,growth inhibition,[3]; at 3.7 µM,39%
same,growth inhibition,[3]; at 11.0 µM,53%
same,growth inhibition,[3]; at 33.0 µM,96% (active)
same,growth inhibition,[3]; at 100.0 µM,82% (active)
same,growth inhibition,[4]; at 1.2 µM,9%
same,growth inhibition,[4]; at 3.7 µM,18%
same,growth inhibition,[4]; [16],38%
same,growth inhibition,[4]; at 11.0 µM,95% (active)
same,growth inhibition,[4]; at 33.0 µM,98% (active)
same,growth inhibition,[4]; [17],56%
same,growth inhibition,[4]; at 50.0 µM,91.2% (active)
same,growth inhibition,[4]; at 100.0 µM,94% (active)
same,growth inhibition,[5]; at 1.2 µM,10%
same,growth inhibition,[5]; at 3.7 µM,11%
same,growth inhibition,[5]; [16],52%
same,growth inhibition,[5]; at 11.0 µM,80% (active)
same,growth inhibition,[5]; at 33.0 µM,97% (active)
same,growth inhibition,[5]; [17],66%
same,growth inhibition,[5]; at 50.0 µM,92.5% (active)
same,growth inhibition,[5]; at 100.0 µM,79% (active)
same,growth inhibition,[6]; at 1.2 µM,4%
same,growth inhibition,[6]; at 3.7 µM,-7%
same,growth inhibition,[6]; at 11.0 µM,68%
same,growth inhibition,[6]; at 33.0 µM,96% (active)
same,growth inhibition,[6]; at 100.0 µM,89% (active)
same,growth inhibition,[7]; [16],-16%
same,growth inhibition,[7]; [17],91% (active)
same,growth inhibition,[7]; at 50.0 µM,92.5% (active)
same,growth inhibition,[8]; at 1.2 µM,-2%
same,growth inhibition,[8]; at 3.7 µM,-18%
same,growth inhibition,[8]; at 11.0 µM,97% (active)
same,growth inhibition,[8]; at 33.0 µM,97% (active)
same,growth inhibition,[8]; at 100.0 µM,78% (active)
same,growth inhibition,[9]; [16],32%
same,growth inhibition,[9]; [17],94% (active)
same,growth inhibition,[9]; at 50.0 µM,92.2% (active)
same,growth inhibition,[10]; at 1.2 µM,-6%
same,growth inhibition,[10]; at 3.7 µM,-7%
same,growth inhibition,[10]; [16],2%
same,growth inhibition,[10]; at 11.0 µM,95% (active)
same,growth inhibition,[10]; at 33.0 µM,97% (active)
same,growth inhibition,[10]; [17],95% (active)
same,growth inhibition,[10]; at 50.0 µM,91.3% (active)
same,growth inhibition,[10]; at 100.0 µM,84% (active)
same,growth inhibition,[11]; at 1.2 µM,5%
same,growth inhibition,[11]; at 3.7 µM,14%
same,growth inhibition,[11]; at 11.0 µM,91% (active)
same,growth inhibition,[11]; at 33.0 µM,98% (active)
same,growth inhibition,[11]; at 100.0 µM,79% (active)
same,growth inhibition,[12]; at 1.2 µM,19%
same,growth inhibition,[12]; at 3.7 µM,10%
same,growth inhibition,[12]; at 11.0 µM,91% (active)
same,growth inhibition,[12]; at 33.0 µM,97% (active)
same,growth inhibition,[12]; at 100.0 µM,80% (active)
same,growth inhibition,[13]; at 1.2 µM,28%
same,growth inhibition,[13]; at 3.7 µM,26%
same,growth inhibition,[13]; at 11.0 µM,90% (active)
same,growth inhibition,[13]; at 33.0 µM,98% (active)
same,growth inhibition,[13]; at 100.0 µM,85% (active)
same,growth inhibition,[14]; [16],37%
same,growth inhibition,[14]; [17],51%
same,growth inhibition,[14]; at 50.0 µM,91.9% (active)
same,growth inhibition,[15]; at 1.2 µM,27%
same,growth inhibition,[15]; at 3.7 µM,27%
same,growth inhibition,[15]; at 11.0 µM,89% (active)
same,growth inhibition,[15]; at 33.0 µM,98% (active)
same,growth inhibition,[15]; at 100.0 µM,91% (active)
Cc1ccc2occ/c(=N\Nc3ccccc3)c2c1,growth inhibition,[1]; at 1.2 µM,-3%
same,growth inhibition,[1]; at 3.7 µM,-4%
same,growth inhibition,[1]; at 11.0 µM,8%
same,growth inhibition,[1]; at 33.0 µM,33%
same,growth inhibition,[1]; at 100.0 µM,39%
same,growth inhibition,[2]; at 1.2 µM,2%
same,growth inhibition,[2]; at 3.7 µM,-5%
same,growth inhibition,[2]; at 11.0 µM,4%
same,growth inhibition,[2]; at 33.0 µM,11%
same,growth inhibition,[2]; at 100.0 µM,16%
same,growth inhibition,[3]; at 1.2 µM,1%
same,growth inhibition,[3]; at 3.7 µM,-3%
same,growth inhibition,[3]; at 11.0 µM,4%
same,growth inhibition,[3]; at 33.0 µM,58%
same,growth inhibition,[3]; at 100.0 µM,55%
same,growth inhibition,[4]; at 1.2 µM,5%
same,growth inhibition,[4]; at 3.7 µM,-7%
same,growth inhibition,[4]; [16],-16%
same,growth inhibition,[4]; at 11.0 µM,6%
same,growth inhibition,[4]; at 33.0 µM,57%
same,growth inhibition,[4]; [17],31%
same,growth inhibition,[4]; at 50.0 µM,73.8% (active)
same,growth inhibition,[4]; at 100.0 µM,58%
same,growth inhibition,[5]; at 1.2 µM,-4%
same,growth inhibition,[5]; at 3.7 µM,-4%
same,growth inhibition,[5]; [16],-11%
same,growth inhibition,[5]; at 11.0 µM,-2%
same,growth inhibition,[5]; at 33.0 µM,17%
same,growth inhibition,[5]; [17],23%
same,growth inhibition,[5]; at 50.0 µM,52.7%
same,growth inhibition,[5]; at 100.0 µM,24%
same,growth inhibition,[6]; at 1.2 µM,-2%
same,growth inhibition,[6]; at 3.7 µM,-2%
same,growth inhibition,[6]; at 11.0 µM,-4%
same,growth inhibition,[6]; at 33.0 µM,39%
same,growth inhibition,[6]; at 100.0 µM,45%
same,growth inhibition,[7]; [16],-1%
same,growth inhibition,[7]; [17],70% (active)
same,growth inhibition,[7]; at 50.0 µM,82.5% (active)
same,growth inhibition,[8]; at 1.2 µM,-9%
same,growth inhibition,[8]; at 3.7 µM,-7%
same,growth inhibition,[8]; at 11.0 µM,5%
same,growth inhibition,[8]; at 33.0 µM,-1%
same,growth inhibition,[8]; at 100.0 µM,12%
same,growth inhibition,[9]; [16],-21%
same,growth inhibition,[9]; [17],-23%
same,growth inhibition,[9]; at 50.0 µM,-23.1%
same,growth inhibition,[10]; at 1.2 µM,-4%
same,growth inhibition,[10]; at 3.7 µM,-4%
same,growth inhibition,[10]; [16],-4%
same,growth inhibition,[10]; at 11.0 µM,-4%
same,growth inhibition,[10]; at 33.0 µM,64%
same,growth inhibition,[10]; [17],70% (active)
same,growth inhibition,[10]; at 50.0 µM,87.8% (active)
same,growth inhibition,[10]; at 100.0 µM,70% (active)
same,growth inhibition,[11]; at 1.2 µM,-2%
same,growth inhibition,[11]; at 3.7 µM,-4%
same,growth inhibition,[11]; at 11.0 µM,7%
same,growth inhibition,[11]; at 33.0 µM,55%
same,growth inhibition,[11]; at 100.0 µM,57%
same,growth inhibition,[12]; at 1.2 µM,-1%
same,growth inhibition,[12]; at 3.7 µM,-5%
same,growth inhibition,[12]; at 11.0 µM,-1%
same,growth inhibition,[12]; at 33.0 µM,59%
same,growth inhibition,[12]; at 100.0 µM,63%
same,growth inhibition,[13]; at 1.2 µM,-1%
same,growth inhibition,[13]; at 3.7 µM,-4%
same,growth inhibition,[13]; at 11.0 µM,4%
same,growth inhibition,[13]; at 33.0 µM,53%
same,growth inhibition,[13]; at 100.0 µM,57%
same,growth inhibition,[14]; [16],-5%
same,growth inhibition,[14]; [17],52%
same,growth inhibition,[14]; at 50.0 µM,68.3%
same,growth inhibition,[15]; at 1.2 µM,-2%
same,growth inhibition,[15]; at 3.7 µM,-1%
same,growth inhibition,[15]; at 11.0 µM,7%
same,growth inhibition,[15]; at 33.0 µM,62%
same,growth inhibition,[15]; at 100.0 µM,64%
